Records with an inconclusive call do not appear. Calls of active or inactive are those of the source. The call rests on the fitted dose curve; in most records, active means well fitted curve in the direction sought with a large enough effect; inconclusive means small, poorly fitted or top-dose-only effect, or another doubt; inactive means no such curve, though single readings can be large or run the other way.
assay: qHTS for Inhibitors of the vitamin D receptor (VDR): Hit Validation using a Texas Red Assay (AID 602201); conditions: VDR coregulator binding, Texas Red fluorescence polarization, agonist-bound VDR ligand-binding domain; series mostly up to 57.1 µM; activity, negative = inhibition: at the top concentration
Outline: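 Fluorescence polarization with 1.5 uM VDR-LBD, LG19078 and 7 nM Texas Red (final). After 2 hours at ambient temperature, read at Ex 595 nm/Em 615 nm.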
On the % scale 0 is the no-effect control and ±100 the full control effect; potency means the concentration at half of the fitted maximal effect.

| Structure (SMILES) | Potency | activity, negative = inhibition |
| --- | --- | --- |
| CC1=NNC(=O)/C1=C\c1cn(-c2ccccc2)nc1-c1ccccc1 | 3.16 µM (active) |  |
| O=C(/C=C/c1ccccc1F)c1cccc([N+](=O)[O-])c1 | 3.16 µM (active) |  |
| O=C(/C=C/c1cccc([N+](=O)[O-])c1)c1cccs1 | 14.1 µM (active) |  |
| O=C(O)CCNc1ccc(NCCC(=O)O)c2c1C(=O)c1ccccc1C2=O | 8.91 µM (active) |  |
| COc1ccc(/C=C2/C(=O)N(c3ccccc3)N=C2C)cc1Br |  | -7.66% (inactive) |
| C#CCOc1ccc(/C=C2/C(=O)ON=C2C)cc1Br |  | -6.49% (inactive) |
| Cc1c(C(=O)Nc2nc(-c3ccccn3)cs2)oc2ccccc12 |  | 5.73% (inactive) |
| O=C(/C=C/c1cc(Br)ccc1O)c1ccco1 |  | 3.4% (inactive) |
| CCOC(=O)/C(=C\c1cccc(O)c1)c1nc2sc(C)c(C)c2c(=O)[nH]1 |  | -7.53% (inactive) |
| CCSc1nnc(NC(=O)c2nc(S(=O)(=O)Cc3ccc(F)cc3)ncc2Cl)s1 | 3.16 µM (active) |  |
| CCOc1ccc(Cl)cc1/C=C1/C(=O)ON=C1C | 7.94 µM (active) |  |
| O=[N+]([O-])c1c(Nc2ccc(O)cc2)cc(Cl)c2nonc12 | 3.16 µM (active) |  |
| Cc1sc(C(C2C(=O)CC(C)(C)CC2=O)C2C(=O)CC(C)(C)CC2=O)cc1[N+](=O)[O-] | 7.94 µM (active) |  |
| O=C1NN(c2ccccc2)C(=O)/C1=C\c1cccc(OC(=O)c2cccs2)c1 |  | 35.2% (inactive) |
| CC(C)(C)C(=O)Nc1ccc2c(c1)C(=O)C(=O)c1ccccc1-2 | 3.16 µM (active) |  |
| NC(=O)c1c(N)sc2c1CCCCC2 | 14.1 µM (active) |  |
| [O-]/[N+](=C/c1ccc(F)cc1)c1ccc(Cl)cc1 |  | -6.68% (inactive) |
| O=C(/C=C/c1ccc(Cl)cc1)c1ccc([N+](=O)[O-])o1 | 2.82 µM (active) |  |
| COc1cc(/C=C/C(=O)c2ccc(F)cc2)cc(OC)c1OC |  | -16.5% (inactive) |
| Cc1cccc(/C=C/C(=O)c2ccc([N+](=O)[O-])o2)c1 | 1.78 µM (active) |  |

| Structure (SMILES) | Potency | activity, negative = inhibition |
| --- | --- | --- |
| O=C(Nc1nnc(COc2ccc(Cl)cc2)s1)c1ccco1 |  | -12.3% (inactive) |
| Nc1nc(-c2cccc(F)c2)cs1 |  | -20.4% (inactive) |
| COc1cc(/C=C2\C(=O)ON=C2c2ccccc2)cc(Br)c1O |  | 14% (inactive) |
| CN1C(=O)/C(=N\OC(=O)c2ccccc2Cl)c2ccccc21 | 31.6 µM (active) |  |
| CCOC(=O)CS(=O)(=O)c1nc(-c2ccccc2)cc(C(F)(F)F)n1 |  | -18.5% (inactive) |
| Cc1ccc(NN2C(=O)C=C(c3ccccc3)C2=O)cc1 |  | -16.9% (inactive) |
| Cc1nc2c3cc(F)ccc3n(Cc3ccccc3)c2s1 |  | -12.9% (inactive) |
| CCOC(=O)/C(C#N)=C1/C(=O)N(Cc2ccccc2)c2ccccc21 |  | -16.8% (inactive) |
| CCN1C(=O)/C(=C\C(=O)c2cccs2)c2cc(Br)ccc21 |  | -13.2% (inactive) |
| N#Cc1c(Nc2ccc(Cl)cc2)s[nH]c1=O |  | -3.75% (inactive) |
| CN(C)c1ccc(C=Nc2ccc(N(C)C)cc2)cc1 | 17.8 µM (active) |  |
| O=c1[nH]c(/C=C/c2ccccc2)c([N+](=O)[O-])c(=O)[nH]1 |  | -6.41% (inactive) |
| CCc1oc2ccccc2c1C(=O)CCN1CCCCC1 | 3.55 µM (active) |  |
| Cc1nnc(NC(=O)c2nc(S(=O)(=O)Cc3ccccc3)ncc2Cl)s1 | 22.4 µM (active) |  |
| CC(C)c1ccc(/C=C/c2[nH]c(=O)[nH]c(=O)c2[N+](=O)[O-])cc1 |  | -7.89% (inactive) |
| CCN(CC)S(=O)(=O)c1cc(NC(=O)c2ccc3c(c2)NC(=O)C(C)S3)ccc1C (stereo not given) |  | -2.56% (inactive) |
| O=C(Oc1ccccc1/C=C\C(=O)c1cc2ccccc2o1)c1ccccc1 | 8.91 µM (active) |  |
| CCC(C)(C)n1nnnc1C(c1ccc(O)c(OC)c1)N1CCc2ccccc2C1 (stereo not given) | 25.1 µM (active) |  |
| Nc1c(C(=O)N2CCCCC2)sc(=S)n1-c1ccccc1 | 35.5 µM (active) |  |
| O=C(/C=C/c1ccc([N+](=O)[O-])cc1)c1cccs1 | 25.1 µM (active) |  |
